# Data taken from PubChem BioAssay (NCATS).
# Results filed as inconclusive are left out. Activity calls are given as the source filed them. Unless noted, the call rests on the fitted dose curve; in most records, active means well fitted curve in the direction sought with a large enough effect; inconclusive means small, poorly fitted or top-dose-only effect, or another doubt; inactive means no such curve, though single readings can be large; an effect the other way counts as inactive or inconclusive.
# Key:
# [1] = target: Muscarinic acetylcholine receptor M1 (Rattus norvegicus) (UniProt P08482); experiment: qHTS Assay for Antagonists of Acetylcholine Muscarinic M1 Receptor: Kinetic Measurement of Intracellular Calcium Response (AID 943); conditions: M1-expressing cells, kinetic intracellular calcium fluorescence; series mostly up to 35.3 µM; further: potency means the concentration at half of the fitted maximal effect; nearly all actives have a fitted effect of over 75% in size
# Chain of Muscarinic acetylcholine receptor M1 (Rattus norvegicus) (P08482 whole entry, looked up): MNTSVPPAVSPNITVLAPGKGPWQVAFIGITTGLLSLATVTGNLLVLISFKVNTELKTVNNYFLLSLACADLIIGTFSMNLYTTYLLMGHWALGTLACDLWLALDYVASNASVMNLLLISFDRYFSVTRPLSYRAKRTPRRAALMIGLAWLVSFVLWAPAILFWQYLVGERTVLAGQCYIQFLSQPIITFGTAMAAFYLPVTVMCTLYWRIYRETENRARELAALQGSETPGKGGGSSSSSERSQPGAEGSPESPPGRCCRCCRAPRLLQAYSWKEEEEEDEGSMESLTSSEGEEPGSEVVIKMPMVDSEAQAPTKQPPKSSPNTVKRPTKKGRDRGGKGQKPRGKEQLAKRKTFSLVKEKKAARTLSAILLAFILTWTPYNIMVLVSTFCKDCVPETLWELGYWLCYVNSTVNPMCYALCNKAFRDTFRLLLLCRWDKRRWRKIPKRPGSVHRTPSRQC
# Procedure, shortened: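 Read-out: peak over basal Fluo-4 fluorescence, kinetic at 1 Hz for 4 min after EC80 carbachol (100 nM final). Rat M1-CHO cells, dye loaded 1 h at 37C, compound added 10 min before agonist.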
# [2] = target: Pyruvate kinase (Leishmania mexicana) (UniProt Q27686); experiment: qHTS Validation Assay for Inhibitors of Leishmania Mexicana Pyruvate Kinase (AID 945); conditions: purified L. mexicana pyruvate kinase, enzyme activity, E451W mutant enzyme; series mostly up to 57.5 µM
# Chain of Pyruvate kinase (Leishmania mexicana) (Q27686 2-499 E452W): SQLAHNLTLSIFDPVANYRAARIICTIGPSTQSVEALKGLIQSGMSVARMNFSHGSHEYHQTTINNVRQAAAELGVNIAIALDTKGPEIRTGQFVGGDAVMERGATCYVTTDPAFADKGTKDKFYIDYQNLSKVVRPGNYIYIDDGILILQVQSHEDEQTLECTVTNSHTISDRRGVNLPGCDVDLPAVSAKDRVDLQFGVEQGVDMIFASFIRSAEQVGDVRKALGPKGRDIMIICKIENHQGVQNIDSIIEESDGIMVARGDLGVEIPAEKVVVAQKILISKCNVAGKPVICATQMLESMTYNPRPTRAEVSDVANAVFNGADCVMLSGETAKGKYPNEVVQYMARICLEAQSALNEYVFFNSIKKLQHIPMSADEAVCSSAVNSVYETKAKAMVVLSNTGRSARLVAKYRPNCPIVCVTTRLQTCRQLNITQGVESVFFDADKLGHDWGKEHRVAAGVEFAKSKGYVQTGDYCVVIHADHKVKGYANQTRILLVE
# Procedure, shortened: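 Pyruvate kinase activity of E451W LmPYK (0.2 nM) was followed as ATP output after 1 h at room temperature with 0.5 mM PEP and 0.1 mM ADP, detected by PKLight luminescence.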
# [3] = target: Pyruvate kinase PKM (Homo sapiens) (UniProt P14618); experiment: qHTS Assay for Activators of Human Muscle Pyruvate Kinase (AID 954; active means well fitted curve in the direction sought with a large enough effect, not every such curve was filed as active); conditions: purified human muscle pyruvate kinase, luciferase-coupled luminescence, 1 h; series mostly up to 57.5 µM
# Chain of Pyruvate kinase PKM (Homo sapiens) (P14618 whole entry, looked up): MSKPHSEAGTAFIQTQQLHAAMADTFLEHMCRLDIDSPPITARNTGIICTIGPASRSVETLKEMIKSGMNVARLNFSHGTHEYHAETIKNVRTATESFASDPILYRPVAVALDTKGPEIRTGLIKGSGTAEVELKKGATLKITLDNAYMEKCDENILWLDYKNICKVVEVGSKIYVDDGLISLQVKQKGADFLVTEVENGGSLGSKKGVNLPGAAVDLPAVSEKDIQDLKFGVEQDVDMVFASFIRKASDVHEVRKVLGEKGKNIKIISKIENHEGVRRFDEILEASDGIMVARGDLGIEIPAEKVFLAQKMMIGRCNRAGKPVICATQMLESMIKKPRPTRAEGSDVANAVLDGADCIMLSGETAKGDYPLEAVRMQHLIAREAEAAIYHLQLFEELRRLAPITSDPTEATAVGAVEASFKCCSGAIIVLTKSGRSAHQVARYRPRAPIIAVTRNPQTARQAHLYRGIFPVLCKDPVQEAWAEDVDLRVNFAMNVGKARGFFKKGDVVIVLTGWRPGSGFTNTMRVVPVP
# Procedure, shortened: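 Compound pinned into substrate mix (0.5 mM PEP, 0.1 mM ADP), then 0.1 nM PKM2 added; 1 h, RT. Stop/detection luciferase reagent added, luminescence read. Normalized to no-inhibition and no-enzyme or reference-inhibitor controls.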
# [4] = target: Alpha-galactosidase A (Homo sapiens) (UniProt P06280); experiment: Counterscreen for Glucocerebrosidase Inhibitors: qHTS Assay for Human alpha-Galactosidase at pH 4.5 (AID 992); conditions: purified enzyme, fluorogenic substrate; series mostly up to 76.9 µM
# Chain of Alpha-galactosidase A (Homo sapiens) (P06280 whole entry, looked up): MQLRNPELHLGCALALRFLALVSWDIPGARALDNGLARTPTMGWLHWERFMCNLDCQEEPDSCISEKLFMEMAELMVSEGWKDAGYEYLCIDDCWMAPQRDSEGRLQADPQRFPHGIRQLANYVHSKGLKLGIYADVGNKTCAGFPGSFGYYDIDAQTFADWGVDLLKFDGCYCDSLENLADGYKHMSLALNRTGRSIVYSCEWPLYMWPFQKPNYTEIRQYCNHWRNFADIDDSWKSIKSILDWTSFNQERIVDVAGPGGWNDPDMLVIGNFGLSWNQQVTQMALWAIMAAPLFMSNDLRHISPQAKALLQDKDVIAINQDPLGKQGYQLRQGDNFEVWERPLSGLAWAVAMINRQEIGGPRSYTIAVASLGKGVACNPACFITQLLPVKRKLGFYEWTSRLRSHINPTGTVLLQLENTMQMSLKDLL
# Procedure, shortened: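 Steps: enzyme (2 nM final), then compound across 0.7 nM to 77 uM, then 80 uM fluorogenic galactopyranoside substrate; incubate 20 min at room temperature; quench at pH 10; measure fluorescence at 365/440 nm.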
# [5] = target: alpha-glucosidase (Oryza sativa, rice) (UniProt Q653V4); experiment: Counterscreen for Glucocerebrosidase Inhibitors: qHTS Assay for Rice alpha-Glucosidase at pH 5.0 (AID 997); conditions: rice alpha-glucosidase enzyme activity; series mostly up to 76.9 µM
# Procedure, shortened: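 Endpoint fluorogenic assay at pH 5.0: compounds (0.7 nM to 77 uM) titrated against 4 nM rice enzyme and 400 uM 4-MU-alpha-glucoside for 20 min at room temperature; NaOH/glycine stop, read ex 365/em 440 nm, Hill-fitted AC50.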
# [6] = S16 Schwann cell PMP22 intronic element beta-lactamase assay (AID 624044; calls by dose curve; further: nearly all actives have a fitted effect of over 15% in size); conditions: S16 rat Schwann cells, PMP22 element beta-lactamase FRET, 24 h; series mostly up to 38.3 µM
# Procedure, shortened: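 Beta-lactamase reporter under a PMP22 intronic regulatory element in stable S16 rat Schwann cells; 24 h compound exposure. 460 nm blue signal normalized between DMSO (0%) and potassium clavulanate, with 535 nm FRET tracking viability; curves classed by r2 and response.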
# [7] = system: ATS189; experiment: qHTS profiling for inhibitors of Plasmodium falciparum proliferation (AID 504749); further: potency means the concentration at half of the fitted maximal effect; nearly all actives have a fitted effect of over 60% in size; conditions: P. falciparum in erythrocytes, SYBR Green DNA, 72 h; series mostly up to 28.7 µM
# Procedure, shortened: (§1)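 In a 72 h erythrocytic culture (37 C, humidified, 5% CO2) at 2.5% hematocrit and 0.3% starting parasitemia, compounds were tested; SYBR Green I in detergent lysis buffer stained parasite DNA overnight.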
# [8] = system: CP191; experiment: as above; conditions: P. falciparum in erythrocytes, SYBR Green DNA, 72 h; series mostly up to 28.7 µM
# Procedure, shortened: as §1
# [9] = system: P93_24; experiment: as above; conditions: P. falciparum in erythrocytes, SYBR Green DNA, 72 h; series mostly up to 28.7 µM
# Procedure, shortened: as §1
# [10] = system: TAB165; experiment: as above; conditions: P. falciparum in erythrocytes, SYBR Green DNA, 72 h; series mostly up to 28.7 µM
# Procedure, shortened: as §1
# [11] = Confirmatory qHTS for small molecule stabilizers of the endoplasmic reticulum resident proteome: Secreted ER Calcium Modulated Protein (SERCaMP) assay (AID 1508628); conditions: SERCaMP secreted luciferase ER calcium/proteostasis reporter; series mostly up to 76.3 µM;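 further: SH-SY5Y cells given compound 16 h then thapsigargin 100 nM for 4 h; nearly all actives have a fitted effect of over 40% in size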
# Procedure, shortened: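 GLuc-SERCaMP-expressing SH-SY5Y cells, pretreated 16 h with compound, are challenged with thapsigargin to empty ER calcium stores; after 4 h, coelenterazine is added directly to the medium and luminescence is imaged.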
# [12] = Cell Viability qHTS for small molecule stabilizers of the endoplasmic reticulum resident proteome (AID 1508629); conditions: cell viability counter-screen, 100 nM thapsigargin for final 4 h;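 further: potency means the concentration at half of the fitted maximal effect; compound exposure about 46 h in total before the viability read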
# [13] = target: Rap guanine nucleotide exchange factor 4 (Homo sapiens) (UniProt Q8WZA2); experiment: Confirmatory qHTS for antagonist of cAMP-regulated guanine nucleotide exchange factor 4 (EPAC2) (AID 1645885); conditions: EPAC2 Rap1B-BODIPY-GDP exchange fluorescence, biochemical; series mostly up to 114 µM; further: potency means the concentration at half of the fitted maximal effect; nearly all actives have a fitted effect of over 25% in size
# Chain of Rap guanine nucleotide exchange factor 4 (Homo sapiens) (Q8WZA2 whole entry, looked up): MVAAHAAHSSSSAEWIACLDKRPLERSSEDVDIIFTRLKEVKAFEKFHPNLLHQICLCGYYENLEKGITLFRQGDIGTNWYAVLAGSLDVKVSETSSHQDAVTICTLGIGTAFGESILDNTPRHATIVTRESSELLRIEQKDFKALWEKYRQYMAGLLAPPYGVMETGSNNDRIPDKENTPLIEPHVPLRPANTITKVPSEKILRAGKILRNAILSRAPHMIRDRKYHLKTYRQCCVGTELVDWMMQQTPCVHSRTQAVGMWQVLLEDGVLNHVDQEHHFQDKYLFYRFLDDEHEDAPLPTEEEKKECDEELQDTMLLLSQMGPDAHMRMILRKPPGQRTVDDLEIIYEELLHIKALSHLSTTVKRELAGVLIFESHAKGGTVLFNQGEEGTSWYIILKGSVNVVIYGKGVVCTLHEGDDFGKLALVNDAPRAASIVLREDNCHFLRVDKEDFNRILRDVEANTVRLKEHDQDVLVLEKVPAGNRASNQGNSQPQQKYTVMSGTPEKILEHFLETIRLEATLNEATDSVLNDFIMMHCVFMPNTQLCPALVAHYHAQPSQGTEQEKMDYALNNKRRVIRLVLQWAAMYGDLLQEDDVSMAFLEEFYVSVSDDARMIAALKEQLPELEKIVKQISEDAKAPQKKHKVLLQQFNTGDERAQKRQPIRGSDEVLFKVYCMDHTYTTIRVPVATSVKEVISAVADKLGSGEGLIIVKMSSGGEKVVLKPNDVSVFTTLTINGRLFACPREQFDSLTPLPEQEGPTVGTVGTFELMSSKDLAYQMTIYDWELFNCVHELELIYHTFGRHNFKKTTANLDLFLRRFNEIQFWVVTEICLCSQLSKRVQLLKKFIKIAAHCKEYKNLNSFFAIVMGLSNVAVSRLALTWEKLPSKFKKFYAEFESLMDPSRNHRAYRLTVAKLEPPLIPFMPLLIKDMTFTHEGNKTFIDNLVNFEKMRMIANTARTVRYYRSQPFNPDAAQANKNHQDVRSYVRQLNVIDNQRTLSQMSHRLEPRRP
smiles,measurement,setting,value
CN1CCN(CCC=C2c3ccccc3Sc3ccc(S(=O)(=O)N(C)C)cc32)CC1,Potency,[1],14.1 µM (active)
same,Potency,[2],inactive
same,outcome,[3],inactive
same,outcome,[4],inactive
same,outcome,[5],inactive
same,Potency,[6],inactive
same,Potency,[7],8.91 µM (active)
same,Potency,[8],12.6 µM (active)
same,Potency,[9],12.6 µM (active)
same,Potency,[10],8.91 µM (active)
CS(=O)(=O)CCNCc1nc(-c2ccc3ncnc(Nc4ccc(OCc5cccc(F)c5)c(Cl)c4)c3c2)cs1,Potency,[11],inactive
same,Potency,[12],15.8 µM (active)
CCC(=O)O[C@H]1CC[C@H]2[C@@H]3CCc4cc(O)ccc4[C@H]3CC[C@]12C,Potency,[13],27.8 µM (active)
